Assay results published in PubChem BioAssay (NCATS).
Inconclusive results are not listed. The source made the active and inactive calls. Calls follow the shape of the dose curve; as a rule, active = well fitted inhibition curve with a large enough effect; inconclusive = small, poorly fitted or top-dose-only effect; inactive = no such curve, though single readings can be large or run the other way.

assay: Primary qHTS for small molecule stabilizers of the endoplasmic reticulum resident proteome: Secreted ER Calcium Modulated Protein (SERCaMP) assay (AID 1508630); settings: SH-SY5Y GLuc-SERCaMP (Gaussia luciferase released on ER calcium loss) secretion, thapsigargin, luminescence; series mostly up to 38.4 µM
Method in brief: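 GLuc-SERCaMP-expressing SH-SY5Y cells, pretreated 16 h with compound, are challenged with thapsigargin to empty ER calcium stores; after 4 h, coelenterazine is added directly to the medium and luminescence is imaged.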

Potency, inactive:
COc1cccc2c(=O)c3ccoc3n(C)c12
CC1=CC(=O)OC1Cc1ccc2ccccc2n1 (stereo not drawn)
CC1(C)CCC[C@@]2(C)C1CC[C@@](C)(O)[C@@H]2CC[C@@](C)(O)C1CO1 (stereo partly drawn)
COc1cc(=O)n(C)c2c(OCC3OC(C)(C)OC3(C)C)cccc12 (stereo not drawn)
C/C=C/c1ccc2oc(-c3ccc(O)cc3)c(C)c2c1
COc1c(CO)cc(CO)cc(CO)c1=O
O=C(O)C1CCC[C@@H]2[C@@H]3CC(CN12)[C@@H]1CCCCN1C3 (stereo partly drawn)
O=C(O)C[C@@H]1NC(=O)[C@H](Cc2ccccc2)NC1=O
CC(C)=CCCC1=CC[C@H](C(=O)O)[C@H](C(=O)O)C1
C/C(N[C@@H]1CSCC1O)=C1/C(=O)CC2[C@@H]1C2(C)C (stereo partly drawn)
Cn1c2c(c(=O)c3ccccc31)C[C@@H](O)C(C)(C)O2
CC(=O)O[C@@H]1CC2C(C)(C)C(=O)C=C[C@]2(C)C2CC[C@]3(C)C(=CC[C@H]3C3CO[C@@H](C(C)(C)O)[C@H](O)C3)[C@@]21C (stereo partly drawn)
COc1cc(C2=N/C(=C\c3ccccc3)C(=O)O2)cc(OC)c1OC
COc1cc2oc(=O)c3c4c(cc5ccc(c1CCN(C)C)c2c53)OCO4
COc1cc2c(cc1O)-c1ccccc1CN(C)C2
C[C@H]1CC[C@@H]2N(C1)C[C@H]1[C@@H]3C[C@H]4[C@@H](C/C(=N\O)[C@H]5C[C@@H](O)CC[C@@]54C)[C@@H]3CC[C@H]1[C@]2(C)O
C[C@@H](CN(C)C[C@H]1C(=O)O[C@@H]2C[C@@]3(C)CCC[C@]4(CO4)C3CC21)[C@H](O)c1ccccc1 (stereo partly drawn)
COc1cc2c(cc1OC)-c1cc3cc(OC)c(OC)cc3c(=O)n1CC2
COc1ccc(/C=C2\NC(=O)[C@@H]3Cc4ccccc4CN3C2=O)cc1
Cc1cn(C2OC[C@@H](O)[C@@H]2CO)c(=O)[nH]c1=O (stereo partly drawn)
O=C(O)c1c(C(=O)O)c2ccccc2[nH]c1=O
COc1cc2c(cc1OC)C(c1c[nH]c3ccccc13)NCC2 (stereo not drawn)
Oc1cc2c(cc1O)[C@@H]1c3ccc(O)c(O)c3OC[C@]1(O)C2
